Compound activity (PubChem)
Only some compounds are listed: those with a hit (about 18% of all), similar ones and a draw of the others.
TGFb SMAD3 inh: inhibitors of TGF-b signaling | HepG2 CAGA-GFP TGF-b/SMAD3 reporter, GFP fluorescence, 18 h; TGF-beta stimulated, 500 pg/mL final | Potency, µM (highest dose often 46.1 µM), for inactives: at the highest dose activity, negative = inhibition, most hits filed as inhibitors | 410,000 compounds, 1.2% hits | AID 588855; further: potency means the concentration at half of the fitted maximal effect; on the % scale 0 is the no-effect control and ±100 the full control effect; nearly all actives have a fitted effect of over 65% in size
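Read-out: total well GFP (ex488/em500-530) summed from mean per-cell fluorescence. Cells: HEPG2 CAGA-GFP, 1% FBS DMEM, 18 h at 37 degrees C with 500 pg/mL final TGF-beta. Unstimulated wells served as the full-inhibition control; stimulated DMSO wells = 0%.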
DT40 TDP1 no CPT: qHTS for Inhibitors of human tyrosyl-DNA phosphodiesterase 1 (TDP1): qHTS in cells in absence of CPT. Potency, µM (titrated, usually from 46.2 µM), without a hit: at the highest dose activity change, negative = growth inhibition, actives largely listed as inhibitors. 420,000 compounds, 15% hits. DT40 Tdp1-/- hTDP1 cells, no CPT, ATP luminescence, 48 h. AID 686978, 2013; further: potency means the concentration at half of the fitted maximal effect; on the % scale 0 is the no-effect control and ±100 the full control effect; nearly all actives have a fitted effect of over 55% in size
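Seeded 400 DT40-hTDP1 cells/well (vehicle DMSO, no 20 nM CPT); pinned compounds; ≥48 hr at 37 °C; CellTiter-Glo luminescence as viability measure.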
DT40 TDP1 CPT: DT40-hTDP1 cell growth loss with CPT; 420,000 compounds, 12% hits; Potency, µM (highest dose often 46.2 µM), inactives show top-dose activity change, negative = growth inhibition, actives largely listed as inhibitors; chicken DT40 Tdp1-/-;hTDP1 cells + 20 nM CPT, ATP luminescence, 48 h; further: potency means the concentration at half of the fitted maximal effect; on the % scale 0 is the no-effect control and ±100 the full control effect; nearly all actives have a fitted effect of over 55% in size
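Chicken DT40 Tdp1-/- cells complemented with human TDP1, 400 cells/well, exposed to compounds plus 20 nM camptothecin for at least 48 h at 37 C; viability read as ATP content by CellTiter-Glo luminescence.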
IL1B secr inh: blocks inflammasome-driven IL-1 beta release; activity change, % at 57.5 µM; AID 743279; THP-1 LPS/ATP IL-1B secretion, AlphaLISA, 16 h; active compounds read low; 360,000 compounds, 4.7% hits; in the data active means activity change below about -50%; inconclusive means mostly about -30% to -49%; further: on the % scale 0 is the no-effect control and ±100 the full control effect
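THP-1 cells pretreated 1 hr with compounds (up to 57.5 uM final), then stimulated with LPS (250 ng/mL final) plus ATP (1.25 mM final); secreted IL-1B measured by AlphaLISA after 16 hr, decreased signal indicating inhibition.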
HepG2 tox: counter-screen for TGF-b inhibitors: cytotoxicity in HepG2 cells; HepG2 CAGA-GFP viability, ATP luminescence, 18 h; Potency, µM (highest dose often 46.1 µM), inactives show at the highest dose activity change, negative = cytotoxicity, usual class: cytotoxic; 410,000 compounds, 0.76% hits; AID 588856; further: potency means the concentration at half of the fitted maximal effect
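HepG2 CAGA-GFP cells (1000/well, DMEM with 1% FBS) received compound, then TGF-beta at 500 pg/mL final, and were incubated 18 hours at 37 degrees C. Viability was read by CellTiter-Glo luminescence. Media-only wells were set as complete cell-killing and DMSO as no toxicity.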
TDP1 inh: blocks human tyrosyl-DNA phosphodiesterase 1. Q9NUW8. recombinant TDP1, AlphaScreen DNA substrate cleavage. Potency, µM (highest dose often 130 µM), inactives show top-dose activity change, negative = inhibition, actives largely listed as inhibitors. 350,000 compounds, 0.28% hits. AID 485290; further: potency means the concentration at half of the fitted maximal effect; on the % scale 0 is the no-effect control and ±100 the full control effect; nearly all actives have a fitted effect of over 40% in size
Target sequence (Q9NUW8 whole entry, looked up): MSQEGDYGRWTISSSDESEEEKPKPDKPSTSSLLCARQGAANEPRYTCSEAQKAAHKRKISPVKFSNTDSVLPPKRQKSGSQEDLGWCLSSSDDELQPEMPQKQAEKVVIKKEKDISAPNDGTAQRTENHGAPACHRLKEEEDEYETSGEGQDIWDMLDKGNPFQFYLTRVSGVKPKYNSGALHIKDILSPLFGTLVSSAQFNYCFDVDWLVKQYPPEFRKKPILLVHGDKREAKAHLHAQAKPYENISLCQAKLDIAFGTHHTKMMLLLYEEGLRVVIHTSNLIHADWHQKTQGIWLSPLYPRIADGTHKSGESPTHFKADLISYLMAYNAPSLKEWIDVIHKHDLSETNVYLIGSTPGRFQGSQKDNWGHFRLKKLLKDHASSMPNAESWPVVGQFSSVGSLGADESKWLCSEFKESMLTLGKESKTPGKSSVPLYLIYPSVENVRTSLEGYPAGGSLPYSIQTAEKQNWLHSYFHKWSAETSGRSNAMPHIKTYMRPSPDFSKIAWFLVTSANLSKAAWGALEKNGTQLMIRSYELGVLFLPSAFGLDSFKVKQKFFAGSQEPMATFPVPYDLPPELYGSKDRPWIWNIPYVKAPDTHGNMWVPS
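Compounds were preincubated with Tdp1 (1 nM final) for 15 min at room temperature before substrate (15 nM final) started a 5 min reaction; beads (10 ug/ml final) were then added for 10 min before AlphaScreen detection.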
An asterisk follows results filed as active; u = inconclusive; x = no result shown; [ ] = remark or other dose. Unless noted, the call rests on the fitted dose curve; in most records, active means well fitted curve in the direction sought with a large enough effect; inconclusive means small, poorly fitted or top-dose-only effect, or another doubt; inactive means no such curve, though single readings can be large; an effect the other way counts as inactive or inconclusive.

SMILES	TGFb SMAD3 inh	DT40 TDP1 no CPT	DT40 TDP1 CPT	IL1B secr inh	HepG2 tox	TDP1 inh
Cc1ccc(NS(=O)(=O)c2cc([N+](=O)[O-])ccc2NNC(=S)Nc2cc(C)ccc2C)c(C)c1	u	21µM*	u	-67*	-72%	8%
CC(C)c1ccc2c(c1)CCC1C(C)(C(N)=O)CCCC21C (centres undefined)	x	u	u	x	x	5%
Cc1cccc(NC(=O)CSc2nccn2-c2cccc(Cl)c2)c1C	u	u	21µM*	x	-18%	9%
O=C(OC(C(=O)NC1CCCCC1)c1ccc(C(F)(F)F)cc1)c1ccco1 (centres undefined)	-22%	u	0%	4	-30%	3%
Cc1c(/C=N/NC(=O)c2ccccc2O)c2ccccn2c1C(=O)c1ccc(F)cc1	u	23µM*	u	-88*	-35%	-2%
COC(=O)c1c(C)nn(-c2ccc(OC(F)(F)F)cc2)c1-c1snnc1C	3%	16µM*	u	-3	-13%	-8%
COc1ccc(NC(=S)N(Cc2ccc(N(C)C)cc2)Cc2ccco2)cc1	-6%	u	2%	-76*	-3%	5%
C[n+]1ccc(/C=C/c2ccc(F)cc2)c2ccccc21	-2%	13µM*	8.9µM*	x	-42%	x
CCNc1ncc2nc(-c3ccccc3)c(=O)n(C[C@H]3CCCO3)c2n1	x	0%	-4%	x	x	x
CC(C)N(C(=O)CSc1nc2ccccc2n1Cc1ccccc1F)C(C)C	-7%	16µM*	16µM*	-10	-28%	2%[56.1 µM]
COc1ccc2nc(C)cc(N/N=C/c3ccc(F)cc3)c2c1	4µM*	0.92µM*	1µM*	-99*	5µM*	x
Cc1cc(N2C3CCC2CC(O)(c2ccc(F)cc2)C3)nc(-c2ccccc2)n1 (centres undefined)	u	u	u	-56*	-99%	4%
COC(=O)[C@]12CCCCC=C1N(Cc1ccccc1)C(=O)[C@H](CC(=O)N1CCSCC1)C2	x	u	u	-8	x	x
C/C(CC(=O)Nc1c(Cl)cccc1C(F)(F)F)=N\NC(=O)c1cnccn1	-15%	3%	u	-1	-26%	x
CCSc1ncc(Cl)c(C(=O)Nc2sc3c(c2C(=O)NCc2cccnc2)CCCC3)n1	13%	u	-28%	-10	-8%	5%
CCc1nc2ccc(C(=O)N(C)Cc3ccccc3)cn2c1N(CC)Cc1cccc(Br)c1	u	u	u	u	-77%	x
Cc1cccc(N2CCN(c3ccc(C(=O)O)cc3NC(=O)c3cccc(Cl)c3)CC2C)c1 (centres undefined)	-38%	u	u	x	-22%	0%
CCOC(=O)c1cnc(N2CCN(c3cccc(C)c3C)CC2)c2ccccc12	-2%	u	u	x	-2%	3%
O=C1c2cccc3cc([N+](=O)[O-])cc(c23)C(=O)N1c1nncs1	4%	-7%	2%	9	-42%	x
CCOC(=O)c1cnc2nc(C)[nH]n2c1=O	12%	9%	-6%	10	4%	3%
O=C(NCc1ccc(Cl)cc1)c1ccc2c(Cl)c3c(nc2c1)CCCC3	u	u	16µM*	x	-14%	5%
O=C1C=C(/C=C/C2C=CC=CC2)C[C@@H](c2ccc(Cl)cc2)C1 (some centres undefined)	u	u	u	-3	-29%	1%
